HTR5A ag ctr: HTR5A agonists in luminescence cell assay, primary screen, counter-screen for OPRM1-OPRD1 heterodimer agonist project, full-deck HTS | 5-hydroxytryptamine receptor 5A (Homo sapiens), P47898 | cell-based | activation, % at 9.3 µM | 340,000 tested, 0.61% active; in the data active = activation mostly above about 9.5%, no sharp cut-off; inactive = mostly below about 7.6%;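 also: 0% = cells with vehicle only and 100% = reference agonist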
Target sequence (P47898 whole entry, looked up): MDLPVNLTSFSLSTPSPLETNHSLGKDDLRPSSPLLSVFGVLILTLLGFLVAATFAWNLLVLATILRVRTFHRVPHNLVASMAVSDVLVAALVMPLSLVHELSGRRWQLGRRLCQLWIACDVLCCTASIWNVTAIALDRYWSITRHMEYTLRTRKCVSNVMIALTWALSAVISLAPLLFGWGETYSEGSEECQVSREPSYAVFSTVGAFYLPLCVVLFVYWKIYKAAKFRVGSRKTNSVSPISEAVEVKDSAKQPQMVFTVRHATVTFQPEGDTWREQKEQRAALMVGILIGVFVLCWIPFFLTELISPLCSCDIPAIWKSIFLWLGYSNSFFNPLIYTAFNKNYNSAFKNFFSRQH
OPRM1-OPRD1 ag: agonists of OPRM1-OPRD1 heterodimerization, primary screen, cell-based, luminescence. activation, % at 9.3 µM. cells. AID 504326, 2011. 340,000 tested, 0.3% active; in the data active = activation above about 18%;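 also: 0% = vehicle-treated cells and 100% = reference agonist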
HTR5A inv ctr: HTR5A inverse agonists in luminescence cell assay, primary screen, counter-screen for OPRM1-OPRD1 heterodimer inverse agonist project, full-deck HTS; HTR5A cell line, inverse agonism; inhibition, % at 9.3 µM; 340,000 tested, 0.083% active; AID 504634, 2011; in the data active = inhibition mostly above about 23%, no sharp cut-off; inactive = mostly below about 18%;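 also: 0% = cells with DMSO and 100% = no-cell wells with DMSO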
OPRM1-OPRD1 inv: inverse agonists of MOR-DOR heterodimerization, primary screen, cell-based, luminescence; AID 504357, 2011; inhibition, % at 9.3 µM; cell-based MOR-DOR heterodimer luminescence, inverse agonism; 340,000 tested, 0.21% active; in the data active = inhibition above about 22%, passing the limit was not always enough;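 also: 0% = cells with DMSO and 100% = wells without cells with DMSO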
Active calls of the source: *. Rows were chosen to be rich in hits. Some 1.1% of all compounds tested hit in one or more screens of this group.

SMILES	HTR5A ag ctr	OPRM1-OPRD1 ag	HTR5A inv ctr	OPRM1-OPRD1 inv
COCCNC(=O)C1CCC(CNS(=O)(=O)c2ccc3c(c2)CC(C)N3C(=O)C2CC2)CC1 (configuration not stated)	12.4*	-3.2	16.7	16.8
CCC1Nc2ncnc(N3CCN(c4ccccn4)CC3)c2N(Cc2ccc(Br)cc2)C1=O (configuration not stated)	-28.8	-15.4	80.5*	85.9*
COc1ccc(S(=O)(=O)N2CCCC(C(=O)NCc3ccc4c(c3)OCO4)C2)cc1 (configuration not stated)	-4.2	-2.4	7.3	12.4
Cc1ccc(NC(=O)COc2cccc(C)c2C)cc1S(=O)(=O)N1CCCCCC1	11.2*	1.6	-30.4	-8.5
CCOc1ccc(C(=O)Nc2cccc(NC(=O)c3cccs3)c2)cc1[N+](=O)[O-]	-3.7	0.3	-6.9	-2.4
Cc1nc2ccc(NS(=O)(=O)c3cccc([N+](=O)[O-])c3)cc2s1	9.0*	0.5	-36.9	-2.7
CCOc1ccc(Br)cc1S(=O)(=O)N1CCSC1	-2.0	-2.0	7.4	9.3
CCC(C)(C)C(=O)Nc1ccc(C(N)=O)cc1	5.2	-2.3	-12.4	9.4
Cc1c(C(=O)N(C)C)sc2nc(-c3ccccn3)[nH]c(=O)c12	3.4	-3.2	-8.7	16.0
O=C(Nc1ccc(N2CCN(C(=O)c3ccco3)CC2)c(Cl)c1)c1cc2ccccc2o1	14.2*	6.3	16.1	-37.5
CCN1CCc2c(sc(NC(=O)Cc3ccccc3)c2C(N)=O)C1	2.4	-2.6	-1.7	14.4
COc1ccc(NC(=O)c2cc(-c3ccccc3)nc3c2cnn3C(C)C)cc1	5.0	6.0	-13.9	-24.9
COc1ccc(C2C(O)C(c3c[nH]c4ccccc34)=NN2C(=O)CCl)cc1 (configuration not stated)	56.0*	60.1*	-149.9	-319.6
CCOC(=O)c1c(-c2ccccc2)oc2cc(CN(C)C)c(O)c(CN(C)C)c12	11.9*	-1.0	-38.5	5.2
CC(=O)c1sc2nc(SCC(=O)NCCc3ccccc3)[nH]c(=O)c2c1C	12.8*	-7.1	-27.1	23.4
COc1cccc(NC(=O)CSc2nnc(-c3cccs3)n2C)c1	10.3*	-3.1	-37.3	16.7
COc1cc(-c2ccc(Nc3ccccc3C(=O)O)c(OC)c2)ccc1Nc1ccccc1C(=O)O	1.5	-2.3	-5.5	10.3
CCc1ccccc1NS(=O)(=O)c1ccc(OC)c2ncccc12	9.2*	4.0	-34.6	-20.6
CN(C)/C=C/c1oc2ccc(O)cc2c1[N+](=O)[O-]	-10.8	-7.8	30.3*	40.9*
O=C1NC[C@@H](Cc2cccc3ccccc23)N(CCCCC2CCCCC2)C1=O	-0.8	2.9	-4.3	-15.5
CC(C)NC(=O)c1ccc(-n2nc(C(F)(F)F)c3c2CCCC3)cc1	12.5*	-1.5	-49.0	7.8
Cc1ccc(S(=O)(=O)Nc2cccc3ncccc23)s1	-6.5	-7.5	27.0	43.7*
CCOC(=O)C(C)Oc1cccc2c(=O)n(CC(=O)NCc3ccc4c(c3)OCO4)ccc12 (configuration not stated)	12.0*	-1.0	-19.5	6.0
NC(N)=N/N=C/c1cc([N+](=O)[O-])ccc1O	-0.2	-2.3	20.5	10.4
Cc1cnc(C(=O)OCC(=O)Nc2ccc3c(c2)OCCO3)cn1	4.5	1.3	-12.5	-5.3
SMILES	HTR5A ag ctr	OPRM1-OPRD1 ag	HTR5A inv ctr	OPRM1-OPRD1 inv
CCOC(=O)c1sc2nc(SCC#N)n(CC3CCCO3)c(=O)c2c1C (configuration not stated)	0.3	-1.1	12.6	5.7
COc1ccc(-c2cc(-c3ccccc3)nc(NN)n2)cc1OC	-9.9	-5.2	25.6	26.0
NC(=O)c1nsc(C(=O)N(Cc2ccco2)C(C(=O)NCC2CCCO2)c2ccc(O)cc2)c1N (configuration not stated)	-2.2	-0.4	6.0	2.9
O=C(Cn1c(=O)n(CC(=O)N2CCCCC2)c(=O)c2sccc21)NCc1ccccc1	1.5	-1.2	-20.2	6.8
COC(=O)[C@@H]1Cc2c([nH]c3ccccc23)C(C)(C)N1C(=O)CCl	41.3*	36.9*	-147.2	-172.3
CCOC(=O)N/N=C/c1cn(Cc2ccc(Cl)cc2)c2ccccc12	1.6	-1.4	-5.3	6.9
CCOc1ccccc1N(CC(=O)N/N=C/c1cc(Br)ccc1OC)S(C)(=O)=O	1.1	1.2	-24.4	-6.0
CCOC(=O)c1c(SCCN2CCCC2)n(-c2ccccc2)c(=S)n(-c2ccccc2)c1=O	-3.7	-11.8	14.2	57.5*

Assay outcomes deposited in PubChem BioAssay by The Scripps Research Institute Molecular Screening Center.
